What was measured:
Assay in all cases: DAPPL (digital affinity profiling via proximity ligation, sequencing); 10 mM Tris-HCl pH 7.5, 50 mM NaCl, 1 mM DTT, 4% glycerol, room temperature, 30 min; GST-TFs on glutathione beads, 16-mer random dsDNA library, 0.1% formaldehyde crosslink after washing; high values mean tight binding
Details in all cases: protein: recombinant; tags: N-terminal GST; dsDNA, one strand shown
ERF = molecular target: T1, ERF (Homo sapiens, UniProt P50548 1-548)
T1 sequence: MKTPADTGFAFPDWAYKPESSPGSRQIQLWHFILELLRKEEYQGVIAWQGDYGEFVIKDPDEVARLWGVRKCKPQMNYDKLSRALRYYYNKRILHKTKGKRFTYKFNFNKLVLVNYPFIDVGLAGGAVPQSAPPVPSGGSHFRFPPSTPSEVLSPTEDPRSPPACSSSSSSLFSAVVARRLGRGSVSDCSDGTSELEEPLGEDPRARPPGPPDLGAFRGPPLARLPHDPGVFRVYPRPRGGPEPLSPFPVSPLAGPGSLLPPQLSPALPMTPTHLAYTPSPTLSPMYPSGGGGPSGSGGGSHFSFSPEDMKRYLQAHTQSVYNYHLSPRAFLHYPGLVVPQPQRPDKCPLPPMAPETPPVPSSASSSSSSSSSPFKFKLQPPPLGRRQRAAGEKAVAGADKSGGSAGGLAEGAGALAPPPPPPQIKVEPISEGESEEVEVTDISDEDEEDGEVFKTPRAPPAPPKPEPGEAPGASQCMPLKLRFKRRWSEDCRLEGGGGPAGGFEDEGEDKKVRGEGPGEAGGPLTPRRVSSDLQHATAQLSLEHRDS
Method in brief: (§1)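 Binding signal is given per hexamer as its read frequency for a factor divided by its frequency in the tag-only sample. GST-fused human transcription factors were expressed in yeast, captured on glutathione beads, barcoded with DNA and pooled with that sample, then incubated with 200 nmole of a 16-mer random double-stranded DNA library in Tris/NaCl/DTT/glycerol buffer for 30 min at room temperature. The pools were then washed, crosslinked, proximity-ligated, amplified by PCR and sequenced on an Illumina NextSeq500.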

ETV3L = molecular target: T2, ETV3L (Homo sapiens, UniProt Q6ZN32 1-361)
T2 sequence: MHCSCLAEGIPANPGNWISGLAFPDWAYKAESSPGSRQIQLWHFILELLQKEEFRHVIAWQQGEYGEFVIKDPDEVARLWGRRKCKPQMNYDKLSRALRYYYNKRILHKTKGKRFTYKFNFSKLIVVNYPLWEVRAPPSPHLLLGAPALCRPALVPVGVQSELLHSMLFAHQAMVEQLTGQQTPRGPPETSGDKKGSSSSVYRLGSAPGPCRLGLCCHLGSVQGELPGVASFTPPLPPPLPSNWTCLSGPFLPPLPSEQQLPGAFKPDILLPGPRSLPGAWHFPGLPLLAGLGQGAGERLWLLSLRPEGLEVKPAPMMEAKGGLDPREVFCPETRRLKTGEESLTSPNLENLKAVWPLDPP
Method in brief: as §1

ETS2 = molecular target: T3, ETS2 (Homo sapiens, UniProt P15036 1-469)
T3 sequence: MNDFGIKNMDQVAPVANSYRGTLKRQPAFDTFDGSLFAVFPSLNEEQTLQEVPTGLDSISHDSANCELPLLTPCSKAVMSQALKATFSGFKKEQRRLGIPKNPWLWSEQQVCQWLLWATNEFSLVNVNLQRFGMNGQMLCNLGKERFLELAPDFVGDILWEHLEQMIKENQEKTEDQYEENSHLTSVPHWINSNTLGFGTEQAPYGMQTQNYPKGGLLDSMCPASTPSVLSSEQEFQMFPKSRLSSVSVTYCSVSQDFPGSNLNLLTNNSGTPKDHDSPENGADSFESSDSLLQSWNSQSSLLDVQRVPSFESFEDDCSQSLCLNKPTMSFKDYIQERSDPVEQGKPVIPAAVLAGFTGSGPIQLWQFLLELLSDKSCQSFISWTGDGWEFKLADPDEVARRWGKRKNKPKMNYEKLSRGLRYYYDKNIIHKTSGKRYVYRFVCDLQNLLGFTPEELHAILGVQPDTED
Method in brief: as §1

SPDEF = molecular target: T4, SPDEF (Homo sapiens, UniProt O95238 1-335)
T4 sequence: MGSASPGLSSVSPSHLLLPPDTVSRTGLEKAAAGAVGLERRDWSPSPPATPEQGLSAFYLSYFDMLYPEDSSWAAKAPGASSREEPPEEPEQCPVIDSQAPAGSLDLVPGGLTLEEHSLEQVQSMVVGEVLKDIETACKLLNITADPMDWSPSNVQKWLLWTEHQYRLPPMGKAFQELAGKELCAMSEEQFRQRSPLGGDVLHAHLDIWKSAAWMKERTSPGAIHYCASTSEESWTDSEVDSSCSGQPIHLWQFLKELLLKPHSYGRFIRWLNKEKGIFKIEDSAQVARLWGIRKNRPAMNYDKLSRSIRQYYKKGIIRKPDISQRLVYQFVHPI
Method in brief: as §1

ETV7 = molecular target: T5, ETV7 (Homo sapiens, UniProt Q9Y603 1-341)
T5 sequence: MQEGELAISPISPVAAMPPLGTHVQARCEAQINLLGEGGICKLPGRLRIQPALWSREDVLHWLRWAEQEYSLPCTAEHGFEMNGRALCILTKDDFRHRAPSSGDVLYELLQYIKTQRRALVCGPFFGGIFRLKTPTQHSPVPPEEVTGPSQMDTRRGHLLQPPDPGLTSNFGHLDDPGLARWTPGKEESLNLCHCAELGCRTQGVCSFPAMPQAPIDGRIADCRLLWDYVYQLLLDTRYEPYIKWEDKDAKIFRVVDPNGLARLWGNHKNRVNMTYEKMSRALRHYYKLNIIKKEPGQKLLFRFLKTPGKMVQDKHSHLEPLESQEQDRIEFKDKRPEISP
Method in brief: as §1

ELF5 = molecular target: T6, ELF5 (Homo sapiens, UniProt Q9UKW6-2 1-255)
T6 sequence: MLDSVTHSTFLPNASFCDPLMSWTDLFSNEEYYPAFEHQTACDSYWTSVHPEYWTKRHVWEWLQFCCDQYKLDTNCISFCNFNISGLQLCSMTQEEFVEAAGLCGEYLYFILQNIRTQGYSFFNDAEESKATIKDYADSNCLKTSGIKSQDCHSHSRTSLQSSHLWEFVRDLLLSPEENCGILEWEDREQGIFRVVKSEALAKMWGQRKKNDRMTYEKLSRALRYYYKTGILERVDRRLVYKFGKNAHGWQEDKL
Method in brief: as §1

ETV3 = molecular target: T7, ETV3 (Homo sapiens, UniProt P41162-2 1-143)
T7 sequence: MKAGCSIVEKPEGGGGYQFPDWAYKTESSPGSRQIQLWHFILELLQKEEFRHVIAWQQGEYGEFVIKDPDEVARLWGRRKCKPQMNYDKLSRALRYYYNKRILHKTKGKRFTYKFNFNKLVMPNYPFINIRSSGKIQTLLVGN
Method in brief: as §1

ETV6 = ETV6 (Homo sapiens, UniProt P41212 1-452)
Method in brief: as §1

Chain of ETV6 (P41212 whole entry): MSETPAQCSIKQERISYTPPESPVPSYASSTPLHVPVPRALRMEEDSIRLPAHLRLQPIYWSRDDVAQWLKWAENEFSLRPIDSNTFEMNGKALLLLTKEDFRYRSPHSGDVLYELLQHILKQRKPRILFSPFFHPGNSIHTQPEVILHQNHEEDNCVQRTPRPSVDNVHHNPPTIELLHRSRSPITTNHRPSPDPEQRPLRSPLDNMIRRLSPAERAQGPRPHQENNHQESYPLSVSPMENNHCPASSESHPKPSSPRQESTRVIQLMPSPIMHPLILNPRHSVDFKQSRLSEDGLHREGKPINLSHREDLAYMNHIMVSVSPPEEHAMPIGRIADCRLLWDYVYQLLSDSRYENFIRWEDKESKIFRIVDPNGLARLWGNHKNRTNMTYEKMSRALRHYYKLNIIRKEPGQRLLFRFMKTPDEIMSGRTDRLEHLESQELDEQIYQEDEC

Sequence	binding signal (ERF)	binding signal (ETV3L)	binding signal (ETS2)	binding signal (SPDEF)	binding signal (ETV7)	binding signal (ELF5)	binding signal (ETV3)	binding signal (ETV6)
CAACCT	1.26 fold enrichment (6-mer frequency, TF over GST control)	1.13 fold enrichment (6-mer frequency, TF over GST control)	1.2 fold enrichment (6-mer frequency, TF over GST control)	1.19 fold enrichment (6-mer frequency, TF over GST control)	1.09 fold enrichment (6-mer frequency, TF over GST control)	1.2 fold enrichment (6-mer frequency, TF over GST control)	1.1 fold enrichment (6-mer frequency, TF over GST control)	1.18 fold enrichment (6-mer frequency, TF over GST control)
GGAAGT	2.56 fold enrichment (6-mer frequency, TF over GST control)	2.86 fold enrichment (6-mer frequency, TF over GST control)	3.2 fold enrichment (6-mer frequency, TF over GST control)	2.97 fold enrichment (6-mer frequency, TF over GST control)	2.91 fold enrichment (6-mer frequency, TF over GST control)	3.88 fold enrichment (6-mer frequency, TF over GST control)	3.42 fold enrichment (6-mer frequency, TF over GST control)	3.88 fold enrichment (6-mer frequency, TF over GST control)
ACATCG	1.11 fold enrichment (6-mer frequency, TF over GST control)	1.18 fold enrichment (6-mer frequency, TF over GST control)	1.02 fold enrichment (6-mer frequency, TF over GST control)	1.08 fold enrichment (6-mer frequency, TF over GST control)	1.07 fold enrichment (6-mer frequency, TF over GST control)	1.01 fold enrichment (6-mer frequency, TF over GST control)	1.08 fold enrichment (6-mer frequency, TF over GST control)	1.04 fold enrichment (6-mer frequency, TF over GST control)
TAAACC	1.28 fold enrichment (6-mer frequency, TF over GST control)	1.26 fold enrichment (6-mer frequency, TF over GST control)	1.22 fold enrichment (6-mer frequency, TF over GST control)	1.28 fold enrichment (6-mer frequency, TF over GST control)	1.22 fold enrichment (6-mer frequency, TF over GST control)	1.21 fold enrichment (6-mer frequency, TF over GST control)	1.26 fold enrichment (6-mer frequency, TF over GST control)	1.29 fold enrichment (6-mer frequency, TF over GST control)
ACTGAA	1.13 fold enrichment (6-mer frequency, TF over GST control)	1.1 fold enrichment (6-mer frequency, TF over GST control)	1.23 fold enrichment (6-mer frequency, TF over GST control)	1.21 fold enrichment (6-mer frequency, TF over GST control)	1.06 fold enrichment (6-mer frequency, TF over GST control)	1.11 fold enrichment (6-mer frequency, TF over GST control)	1.21 fold enrichment (6-mer frequency, TF over GST control)	1.17 fold enrichment (6-mer frequency, TF over GST control)
CTAACG	1.23 fold enrichment (6-mer frequency, TF over GST control)	1.25 fold enrichment (6-mer frequency, TF over GST control)	1.15 fold enrichment (6-mer frequency, TF over GST control)	1.16 fold enrichment (6-mer frequency, TF over GST control)	1.26 fold enrichment (6-mer frequency, TF over GST control)	1.12 fold enrichment (6-mer frequency, TF over GST control)	1.17 fold enrichment (6-mer frequency, TF over GST control)	1.16 fold enrichment (6-mer frequency, TF over GST control)
CCTGGT	1.37 fold enrichment (6-mer frequency, TF over GST control)	1.53 fold enrichment (6-mer frequency, TF over GST control)	1.43 fold enrichment (6-mer frequency, TF over GST control)	1.69 fold enrichment (6-mer frequency, TF over GST control)	1.31 fold enrichment (6-mer frequency, TF over GST control)	1.58 fold enrichment (6-mer frequency, TF over GST control)	1.49 fold enrichment (6-mer frequency, TF over GST control)	1.4 fold enrichment (6-mer frequency, TF over GST control)
CCACAT	1.28 fold enrichment (6-mer frequency, TF over GST control)	1.15 fold enrichment (6-mer frequency, TF over GST control)	1.2 fold enrichment (6-mer frequency, TF over GST control)	1.22 fold enrichment (6-mer frequency, TF over GST control)	1.05 fold enrichment (6-mer frequency, TF over GST control)	1.15 fold enrichment (6-mer frequency, TF over GST control)	1.17 fold enrichment (6-mer frequency, TF over GST control)	1.2 fold enrichment (6-mer frequency, TF over GST control)
CGCTCA	1.2 fold enrichment (6-mer frequency, TF over GST control)	1.24 fold enrichment (6-mer frequency, TF over GST control)	1.14 fold enrichment (6-mer frequency, TF over GST control)	1.05 fold enrichment (6-mer frequency, TF over GST control)	1.09 fold enrichment (6-mer frequency, TF over GST control)	1.16 fold enrichment (6-mer frequency, TF over GST control)	1.07 fold enrichment (6-mer frequency, TF over GST control)	1.09 fold enrichment (6-mer frequency, TF over GST control)
ATCCAC	1.27 fold enrichment (6-mer frequency, TF over GST control)	1.05 fold enrichment (6-mer frequency, TF over GST control)	1.2 fold enrichment (6-mer frequency, TF over GST control)	1.18 fold enrichment (6-mer frequency, TF over GST control)	1.18 fold enrichment (6-mer frequency, TF over GST control)	1.16 fold enrichment (6-mer frequency, TF over GST control)	1.14 fold enrichment (6-mer frequency, TF over GST control)	1.25 fold enrichment (6-mer frequency, TF over GST control)
TGTCAT	1.38 fold enrichment (6-mer frequency, TF over GST control)	1.19 fold enrichment (6-mer frequency, TF over GST control)	1.12 fold enrichment (6-mer frequency, TF over GST control)	1.17 fold enrichment (6-mer frequency, TF over GST control)	1.1 fold enrichment (6-mer frequency, TF over GST control)	1.09 fold enrichment (6-mer frequency, TF over GST control)	1.12 fold enrichment (6-mer frequency, TF over GST control)	1.11 fold enrichment (6-mer frequency, TF over GST control)
ATGTAT	1.47 fold enrichment (6-mer frequency, TF over GST control)	1.48 fold enrichment (6-mer frequency, TF over GST control)	1.34 fold enrichment (6-mer frequency, TF over GST control)	1.65 fold enrichment (6-mer frequency, TF over GST control)	1.47 fold enrichment (6-mer frequency, TF over GST control)	1.31 fold enrichment (6-mer frequency, TF over GST control)	1.42 fold enrichment (6-mer frequency, TF over GST control)	1.32 fold enrichment (6-mer frequency, TF over GST control)
CCGGTC	1.1 fold enrichment (6-mer frequency, TF over GST control)	1.13 fold enrichment (6-mer frequency, TF over GST control)	1.2 fold enrichment (6-mer frequency, TF over GST control)	1.38 fold enrichment (6-mer frequency, TF over GST control)	1.22 fold enrichment (6-mer frequency, TF over GST control)	1.13 fold enrichment (6-mer frequency, TF over GST control)	1.2 fold enrichment (6-mer frequency, TF over GST control)	1.15 fold enrichment (6-mer frequency, TF over GST control)
CAAACT	1.23 fold enrichment (6-mer frequency, TF over GST control)	1.14 fold enrichment (6-mer frequency, TF over GST control)	1.21 fold enrichment (6-mer frequency, TF over GST control)	1.16 fold enrichment (6-mer frequency, TF over GST control)	1.15 fold enrichment (6-mer frequency, TF over GST control)	1.18 fold enrichment (6-mer frequency, TF over GST control)	1.13 fold enrichment (6-mer frequency, TF over GST control)	1.21 fold enrichment (6-mer frequency, TF over GST control)
GATATG	1.09 fold enrichment (6-mer frequency, TF over GST control)	1.08 fold enrichment (6-mer frequency, TF over GST control)	1.18 fold enrichment (6-mer frequency, TF over GST control)	1.24 fold enrichment (6-mer frequency, TF over GST control)	1.07 fold enrichment (6-mer frequency, TF over GST control)	1.14 fold enrichment (6-mer frequency, TF over GST control)	1.12 fold enrichment (6-mer frequency, TF over GST control)	1.04 fold enrichment (6-mer frequency, TF over GST control)

Source: article PMC7862700, “An all-to-all approach to the identification of sequence-specific readers for epigenetic DNA modifications on cytosine”
